Measurements reported in ChEMBL document CHEMBL4513216, “Probing the Open Global Health Chemical Diversity Library for Multistage-Active Starting Points for Next-Generation Antimalarials” (ACS Infect Dis, 2020).
Out of some 69,000 compounds screened, about 8,600 (12%) showed an effect of 50% or more. The sample holds strong results, similar compounds and a random draw of the others, so the mix is not that of the screen.

The compounds below were run on Plasmodium berghei (assay: Screen against P. berghei liver stage (PbLuc), transformed with Luciferase, at 10uM). Conditions: tested at 10 uM.
Format: functional, HepG2
`CC(C(=O)NCc1ccnc(N2CCCCCC2)c1)n1cccn1` (configuration not stated) showed an INHIBITION of -39.6%. Work on `COc1cc(CNCc2ccc(C(C)O)cc2)cc2c1OCO2` (configuration not stated) yielded an INHIBITION of 49.3%. For `CCN(C)C(=O)c1coc(COc2ccccc2)n1`, the INHIBITION was -8.47%. For `NC(=O)c1ccc(C2CCCN2C(=O)Cn2nc3ccccc3n2)s1` (configuration not stated), the INHIBITION was 19.4%. Work on `Cc1cc(F)ccc1CN1CCC(O)(CN2CCCCC2)C1` (configuration not stated) yielded an INHIBITION of -10.4%. For `CN(C)CC(=O)N1C[C@@H]2CC[C@H](Oc3ccccc3Cl)[C@@H]2C1`, the INHIBITION was 37.5%. With `CC(=O)N1Cc2ccccc2CC2(CCCCN2C)C1` (configuration not stated) the INHIBITION was 42.4%. With `O=C(c1ccsc1)N1CCc2nnc(COc3cncnc3)n2CC1` the INHIBITION was 53.9%. `CN(C)S(=O)(=O)N1CC[C@]2(C[C@@H](Oc3cccnc3)CO2)C1` gave an INHIBITION of 21.8%. `O=C(c1cncc(NCC2COc3ccccc3C2)n1)N1CCOCC1` (configuration not stated) was tested, and the INHIBITION was 3.13%. In the case of `CNC(=O)[C@@H]1C[C@H]2CN(Cc3csc(C)n3)C[C@H]2N1C(C)C`, the INHIBITION is reported as 42.4%. `CN(Cc1ccccc1)C(=O)CSc1ccc2c(c1)OCCO2` showed an INHIBITION of 73.1%. Compound `Cc1cc(N)nc(C2(C)CCCN2C(=O)c2cnccn2)n1` (configuration not stated) has an INHIBITION of 17.1%. Work on `Cc1cc(C)c(S(=O)(=O)Nc2c(C)nc(N(C)C)nc2C)cc1C` yielded an INHIBITION of 4.12%. With `COCCOc1cccc(C(=O)N2CCCC(n3cccn3)C2)c1` (configuration not stated) the INHIBITION was 9.94%. `COc1cc(NCCCSc2nnc(C)s2)ncn1` gave an INHIBITION of 42.1%. In the case of `COc1nn(C)cc1C(=O)N1CCC(c2nnc(C(C)C)o2)CC1`, the INHIBITION is reported as 37.5%. For `CN1[C@@H]2CC[C@H]1CN(c1cc(Sc3cccs3)nc(N)n1)CC2`, the INHIBITION was 49.2%. `Cc1ccc(N2CCCC(NCC(=O)NC(C3CC3)C3CC3)C2)nn1` (configuration not stated) showed an INHIBITION of -6.44%. In the case of `O=C(c1sccc1C1CC1)N1CCN(c2nccs2)CC1`, the INHIBITION is reported as 36.3%. `CCC(C(=O)N(C)Cc1cc(COC)[nH]n1)n1cccn1` (configuration not stated) gave an INHIBITION of -29.2%. `CNc1cc(C)nc(N2C[C@@H](C(=O)O)[C@H](C3CC3)C2)n1` was tested, and the INHIBITION was 38.6%. For `COc1ccccc1C1(CNCc2cccc(O)c2)CCOCC1`, the INHIBITION was 51.3%. Compound `CCN(c1cc(C)cc(C)c1)S(=O)(=O)c1cc(C(=O)O)cs1` has an INHIBITION of 42.9%. For `CC(C)N1CCC(c2cc(C(F)(F)F)n3ccnc3n2)CC1`, the INHIBITION was 15.9%. Compound `O=C(NCc1ccco1)N(CCCO)C1CCCc2ccccc21` (configuration not stated) has an INHIBITION of 11.9%. With `COc1ccc2c(c1)C(C(=O)NCCCN1CCN(C)CC1)CC(=O)N2` (configuration not stated) the INHIBITION was 26%. In the case of `CN(Cc1cccnc1)Cc1cncc2c1CCN(c1ccccn1)C2`, the INHIBITION is reported as 51.2%. Work on `CC(C)(CO)CCCNC(=O)NC1(c2ccccc2F)CC1` yielded an INHIBITION of 9.16%. `CC(=O)N1CC(=O)N(c2ccccc2)CC12CCN(Cc1nccs1)C2` (configuration not stated) was tested, and the INHIBITION was -0.912%. With `Cc1noc(Cl)c1CCC(=O)N1CCN(Cc2ccncc2)CC1` the INHIBITION was 1.78%. With `CCN1CCN(c2ccccc2NC(=O)NCc2ccon2)CC1` the INHIBITION was 50.4%. For `Cc1ccc(C(=O)NCCC(C)C)cc1NS(C)(=O)=O`, the INHIBITION was 18.6%. In the case of `CCN1CCCCC1C(=O)N1CCC(OC2CCCC2)CC1` (configuration not stated), the INHIBITION is reported as 10.2%. With `CC(Cn1cc(Br)cn1)C(=O)Nc1ccc(C(N)=O)cc1` (configuration not stated) the INHIBITION was 72.7%. `Cc1nnc2ccc(N3CCC(C(=O)Nc4nccs4)CC3)nn12` was tested, and the INHIBITION was 39.3%. Work on `O=C(Cc1csc(-c2cccc(Cl)c2)n1)NCc1cccc(C(=O)O)c1` yielded an INHIBITION of 34.5%. `CN(C)C(C(=O)N1CCCC1)c1ccccc1F` (configuration not stated) gave an INHIBITION of 29.7%. `CC(C)CN1CC2(CCN(C(=O)c3cn4cccnc4n3)CC2)CC1=O` gave an INHIBITION of -13.6%. Compound `O=C(CCc1ccncc1)NCc1csc(Br)c1` has an INHIBITION of -6.14%. Compound `COC1(CNC(=O)c2ccoc2)CCSC1` (configuration not stated) has an INHIBITION of 14.2%. Work on `COCc1cncc2c1CCN(Cc1ccccn1)C2` yielded an INHIBITION of -13.2%. Compound `Cc1nn(C)c(C)c1C1CCCN1C(=O)c1ccnc(N(C)C)c1` (configuration not stated) has an INHIBITION of -4.16%. For `O=C(Nc1ccc(-c2csnn2)cc1)NC(CCO)C1CC1` (configuration not stated), the INHIBITION was 6.11%. `CCCOCCn1ncc(N2CCCC2)cc1=O` showed an INHIBITION of -49.2%. With `CN1CC=C(c2noc(CCC(=O)N3CCc4ccccc43)n2)CC1` the INHIBITION was 32.5%. Compound `CC(C)c1noc(C(C)Nc2nccc(CCC(F)(F)F)n2)n1` (configuration not stated) has an INHIBITION of 29.6%. For `Cc1cnn(CC2CCCN2CCCS(=O)(=O)N(C)C)c1` (configuration not stated), the INHIBITION was 2.97%. `O=c1[nH][nH]c2cn(-c3ccc(Br)cc3)c(=O)n12` was tested, and the INHIBITION was 46.4%. `O=C(C1CCOCC1)N1C[C@@H]2CN(Cc3ccsc3)CCO[C@@H]2C1` gave an INHIBITION of 22.9%. Work on `O=C(NCCCSc1ccc(F)cc1)C1CCc2cn[nH]c2C1` (configuration not stated) yielded an INHIBITION of 50.8%. `COc1ccc(Cl)cc1CCNC(=O)NCc1ccncc1` was tested, and the INHIBITION was -23.5%. For `Cc1ncc(CC(=O)N2CCCCC2CCN2CCCC2)c(=O)[nH]1` (configuration not stated), the INHIBITION was 61.8%. Work on `CN(Cc1cccs1)C(=O)CN1CCCC1Cn1cncn1` (configuration not stated) yielded an INHIBITION of 23.5%. Work on `Cn1[nH]c(CNc2cccc(Cl)c2)nc1=O` yielded an INHIBITION of -0.473%. In the case of `CN1CCC(O)(CNCc2ccc(F)c(C(F)(F)F)c2)CC1`, the INHIBITION is reported as 48.4%. `CN(C)CCN1CCO[C@H]2CN(C(=O)c3ccsc3)C[C@H]21` was tested, and the INHIBITION was 6.67%. For `CC(C)(C)CN(CCC#N)C(=O)Nc1cccc(N2CCNC2=O)c1`, the INHIBITION was -45.2%. Compound `Cc1nccn1CCCN1CCC(c2nccn2CC2CCC2)CC1` has an INHIBITION of 60.2%. With `O=c1[nH]cnc2c1CCN(S(=O)(=O)c1ccc(Cl)cc1)C2` the INHIBITION was 36.2%. `NC(=O)c1cccc(-c2cnc(C3CCCNC3)cn2)c1` (configuration not stated) was tested, and the INHIBITION was 34.3%. Compound `CN(Cc1ccc(N(C)C)cc1)C(=O)CSc1ccc(Br)cc1` has an INHIBITION of 79.1%. With `c1csc(CN2CCCC3(COCCN(c4cnccn4)C3)C2)c1` (configuration not stated) the INHIBITION was 18.3%. In the case of `CCN(CC1CCOC1)C(=O)Nc1ccc(N2CCOCC2)nc1` (configuration not stated), the INHIBITION is reported as 36.05%. Work on `Cc1nccn1CC1CCN(C(=O)c2ccccc2)CC1` yielded an INHIBITION of 67.4%. `O=C1CCCCN1CCc1nc(-c2cccnn2)no1` showed an INHIBITION of 52.9%. `CCNC(=O)CC1CC2(CCN(C(C)=O)CC2)c2cc(F)ccc21` (configuration not stated) showed an INHIBITION of 31.4%.
